In PubChem BioAssay (NCATS):
A number with no mark means an inactive call. Records with an inconclusive call do not appear. Activity calls are given as the source filed them. Unless noted, calls come from the whole dose curve; as a rule, active = well fitted curve in either direction with a large enough effect (not every such curve was filed as active); inconclusive = small, poorly fitted or top-dose-only effect, or another doubt; inactive = flat fitted curve, though single readings scatter.

Experiments:
[1] = biological target: Lysosomal acid glucosylceramidase (Homo sapiens) (UniProt P04062); test: Glucocerebrosidase-p2 (AID 348; in the data active = potency below about 10 µM; note: potency is the fitted concentration of half-maximal effect); conditions: purified GBA, blue fluorogenic substrate, 40 min
Chain of Lysosomal acid glucosylceramidase (Homo sapiens) (P04062 whole entry, looked up): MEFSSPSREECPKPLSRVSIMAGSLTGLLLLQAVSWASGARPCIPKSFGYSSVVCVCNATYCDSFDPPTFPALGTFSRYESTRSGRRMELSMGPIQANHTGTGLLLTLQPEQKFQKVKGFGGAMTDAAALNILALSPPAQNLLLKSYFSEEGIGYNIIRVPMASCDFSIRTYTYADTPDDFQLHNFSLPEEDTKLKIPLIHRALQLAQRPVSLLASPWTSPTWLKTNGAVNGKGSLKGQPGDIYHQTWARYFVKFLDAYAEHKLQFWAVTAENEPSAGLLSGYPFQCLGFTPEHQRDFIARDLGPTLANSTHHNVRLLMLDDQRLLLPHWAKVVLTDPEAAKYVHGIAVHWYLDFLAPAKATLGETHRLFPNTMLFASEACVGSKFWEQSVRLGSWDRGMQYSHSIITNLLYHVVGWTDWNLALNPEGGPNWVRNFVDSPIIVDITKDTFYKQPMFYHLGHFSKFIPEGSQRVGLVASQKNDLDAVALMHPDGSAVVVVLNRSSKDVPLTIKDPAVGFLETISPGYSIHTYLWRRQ
Procedure, shortened: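 Normal human glucocerebrosidase (0.2 nM) with blue fluorogenic substrate (80 uM final) in citrate/phosphate pH 5.9 with 10mM sodium taurocholate, 0.01% tween-20; 40 min RT, NaOH/glycine stop; fluorescence Ex 365/Em 440; AC50 from a titration from 0.6 nM upwards.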

[2] = AP1 Signaling Pathway (AID 357); conditions: ME-180 AP-1-bla reporter, EGF-induced, beta-lactamase ratio, 5 h; at 7.69 µM (top of the series) unless noted;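 note: ME-180 reporter cells stimulated with EGF at its EC50 level; % is set by controls: 0 for no effect and ±100 for the full control effect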
Procedure, shortened: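 In this screen, ME-180 cells in Opti-MEM with 0.5% dialyzed FBS received EC50 EGF and compound titrations for 5 h. AP-1 reporter beta-lactamase was detected via CCF4 ratio, giving AC50 for positive and negative modulators.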

[3] = NFAT Signaling Pathway (AID 444); conditions: Jurkat NFAT-bla M1, carbachol, beta-lactamase ratio, 5 h; at 7.69 µM (top of the series) unless noted;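 note: carbachol stimulus at about its EC50 of 1 µM final; % is set by controls: 0 for no effect and ±100 for the full control effect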
Procedure, shortened: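 Read-out: CCF4 FRET ratio (460 nm/530 nm) after 1 h RT dye loading, used for %activity and AC50 from titration series. Cells: Jurkat NFAT-β-lactamase/M1 line, treated with compound plus 1 uM carbachol for 5 h, 37 °C.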

[4] = Stat Signaling Pathway (AID 446); conditions: ME-180 (cervical carcinoma) SIE beta-lactamase reporter, IL-6 stimulated, 5 h; at 7.69 µM (top of the series) unless noted;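 note: ME-180 cervical cancer cells given 40 pM IL-6 alongside compound; SIE-controlled beta-lactamase reporter measured as 460/530 nm FRET emission ratio; % is set by controls: 0 for no effect and ±100 for the full control effect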
Procedure, shortened: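 FRET read-out (405 nm excitation, 460/530 nm emission) of a beta-lactamase reporter under a STAT-inducible element in ME-180 cervical carcinoma cells. Cells with compound receive 40 pM IL-6 for 5 h. Values are normalised to AC90 stimulation and AC90 JAK-inhibitor controls.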

[5] = biological target: Glucocorticoid receptor (Homo sapiens) (UniProt P04150); test: GR-GFP Redistribution (AID 450;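 active = compounds whose dose series gives a full or clear partial fitted curve of increased nuclear translocation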; note: potency is the fitted concentration of half-maximal effect); conditions: U2OS GR-GFP nuclear translocation, laser cytometry, 2 h
Chain of Glucocorticoid receptor (Homo sapiens) (P04150 whole entry, looked up, the tested form may be a part): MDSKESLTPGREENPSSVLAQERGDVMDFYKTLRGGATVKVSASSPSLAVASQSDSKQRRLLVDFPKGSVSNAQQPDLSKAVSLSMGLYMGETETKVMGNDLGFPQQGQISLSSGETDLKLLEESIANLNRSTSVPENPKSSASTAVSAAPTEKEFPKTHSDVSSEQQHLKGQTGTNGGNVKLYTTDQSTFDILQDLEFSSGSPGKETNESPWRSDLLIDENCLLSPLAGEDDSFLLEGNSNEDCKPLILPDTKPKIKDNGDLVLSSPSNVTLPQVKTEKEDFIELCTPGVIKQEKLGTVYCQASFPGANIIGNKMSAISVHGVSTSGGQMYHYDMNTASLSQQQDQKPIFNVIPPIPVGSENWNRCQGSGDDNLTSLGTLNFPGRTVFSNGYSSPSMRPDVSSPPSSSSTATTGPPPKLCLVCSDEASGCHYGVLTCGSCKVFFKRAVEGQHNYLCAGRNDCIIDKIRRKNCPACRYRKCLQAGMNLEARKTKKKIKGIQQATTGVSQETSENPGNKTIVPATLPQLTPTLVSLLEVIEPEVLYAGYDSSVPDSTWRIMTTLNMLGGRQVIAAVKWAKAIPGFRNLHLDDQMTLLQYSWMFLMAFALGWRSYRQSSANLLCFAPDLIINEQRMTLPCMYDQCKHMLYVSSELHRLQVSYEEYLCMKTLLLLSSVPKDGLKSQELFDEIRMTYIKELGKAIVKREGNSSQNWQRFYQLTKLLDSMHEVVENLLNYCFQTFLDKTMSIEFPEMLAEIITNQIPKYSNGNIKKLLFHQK

[6] = biological target: Glucocorticoid receptor (Homo sapiens) (UniProt P04150); test: GR-EFC Redistribution (AID 451; calls by dose curve; note: potency is the fitted concentration of half-maximal effect); conditions: CHO-K1 GR-EFC translocation, beta-gal luminescence, 2 h
Procedure, shortened: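 Translocation of GR-ED fusion to nuclear EA restores b-gal, read by luminescence after 1 h room-temperature detection. Engineered CHO-K1 biosensor cells, 1,000/well, exposed 2 h at 37 C to titrations up to 46 uM final.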

[7] = biological target: Mitogen-activated protein kinase 10 (Mus musculus) (UniProt Q61831); test: JNK3 AlphaScreen Assay (AID 530); conditions: JNK3 lysate, c-Jun phosphorylation; series mostly up to 11.4 µM;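 note: kinase came from lysate of stimulated human HepG2 cells; signal reports phosphorylation of biotinylated GST-cJun 1-79 at Ser73 with 10 µM ATP; % is set by controls: 0 for no effect and ±100 for the full control effect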
Procedure, shortened: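 Kinase buffer: 20 mM Tris-HCl pH 7.6, 10 mM MgCl2, 1 mM DTT, 0.1 mM Na3VO4, 0.01% Tween-20; ATP 10 uM. Substrate biotin-GST-cJun(1-79), enzyme from activated HepG2 lysates. Detection by Ser73 phospho-antibody AlphaScreen.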

[8] = biological target: 3',5'-cyclic-AMP phosphodiesterase 4B (Homo sapiens) (UniProt Q07343); test: qHTS Assay for Inhibitors of PDE-IV (AID 607; active = well fitted activation curve with a large enough effect in the main read-out, with a control signal flat, not every such curve was filed as active; note: % of control where 0% means no effect); conditions: HEK293 ACTOne CNG channel cells, membrane potential fluorescence; series mostly up to 22.9 µM
Chain of 3',5'-cyclic-AMP phosphodiesterase 4B (Homo sapiens) (Q07343 whole entry, looked up): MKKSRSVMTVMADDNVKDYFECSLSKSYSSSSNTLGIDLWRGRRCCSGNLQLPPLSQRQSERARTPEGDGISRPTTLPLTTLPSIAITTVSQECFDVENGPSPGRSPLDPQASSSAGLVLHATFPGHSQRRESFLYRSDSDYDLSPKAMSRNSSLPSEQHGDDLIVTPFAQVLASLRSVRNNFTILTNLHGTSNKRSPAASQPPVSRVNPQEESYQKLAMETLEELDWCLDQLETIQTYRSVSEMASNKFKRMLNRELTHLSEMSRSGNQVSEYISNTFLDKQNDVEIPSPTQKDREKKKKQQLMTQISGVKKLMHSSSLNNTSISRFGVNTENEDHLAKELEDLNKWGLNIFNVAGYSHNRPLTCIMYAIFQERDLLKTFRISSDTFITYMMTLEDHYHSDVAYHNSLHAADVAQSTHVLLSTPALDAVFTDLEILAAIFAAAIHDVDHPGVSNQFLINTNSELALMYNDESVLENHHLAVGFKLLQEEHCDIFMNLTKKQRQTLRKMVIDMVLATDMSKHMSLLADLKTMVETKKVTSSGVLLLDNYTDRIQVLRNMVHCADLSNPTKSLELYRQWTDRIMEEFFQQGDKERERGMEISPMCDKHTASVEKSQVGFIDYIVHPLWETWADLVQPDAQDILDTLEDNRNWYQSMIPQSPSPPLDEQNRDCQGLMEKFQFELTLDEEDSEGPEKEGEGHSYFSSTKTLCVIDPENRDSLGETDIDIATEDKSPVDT
Procedure, shortened: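 Cell-based read-out of cAMP via a modified cyclic nucleotide-gated channel and membrane potential dye (535/590 nm) in HEK293 cells expressing PDE4 endogenously. Compounds tested up to 22.9 uM final; 100 uM RO 20-1724 reference.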

[9] = biological target: Cytochrome P450 1A2 (Homo sapiens) (UniProt P05177); test: p450-cyp1a2 (AID 410; calls by dose curve; note: potency is the fitted concentration of half-maximal effect;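 for activity change, negative = inhibition: -100% = full effect of reference inhibitor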); conditions: recombinant CYP1A2, luciferin-ME demethylation, luminescence; series mostly up to 11.4 µM
Chain of Cytochrome P450 1A2 (Homo sapiens) (P05177 whole entry, looked up): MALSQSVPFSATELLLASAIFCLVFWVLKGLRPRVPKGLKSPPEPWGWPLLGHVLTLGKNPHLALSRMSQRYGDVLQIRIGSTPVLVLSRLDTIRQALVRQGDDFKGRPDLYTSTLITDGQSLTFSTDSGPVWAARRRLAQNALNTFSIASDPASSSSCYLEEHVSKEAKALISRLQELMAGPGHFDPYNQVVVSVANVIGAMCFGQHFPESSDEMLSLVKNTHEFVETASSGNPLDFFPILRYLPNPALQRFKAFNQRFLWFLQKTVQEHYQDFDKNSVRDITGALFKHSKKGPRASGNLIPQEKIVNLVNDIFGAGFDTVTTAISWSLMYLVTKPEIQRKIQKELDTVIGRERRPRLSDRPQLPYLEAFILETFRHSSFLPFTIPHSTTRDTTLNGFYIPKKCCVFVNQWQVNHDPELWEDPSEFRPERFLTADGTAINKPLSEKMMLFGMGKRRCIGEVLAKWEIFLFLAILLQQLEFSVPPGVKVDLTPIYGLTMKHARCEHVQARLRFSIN
Procedure, shortened: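 20nM CYP1A2, 100uM Luciferin-ME (=Km), 100mM KPO4; cpd 10 min RT; +NADPH regen, 60 min RT; stop/detect 20 min; luminescence. Normalized to furafylline 57 uM = full inhibition.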

[10] = biological target: Cytochrome P450 3A4 (Homo sapiens) (UniProt P08684); test: qHTS Assay for Inhibitors and Substrates of Cytochrome P450 3A4 (AID 884; active = well fitted curve in the direction sought with a large enough effect; an effect the other way counts as inactive or inconclusive; note: potency is the fitted concentration of half-maximal effect; nearly all actives have a fitted effect of over 50% in size); conditions: recombinant CYP3A4, Luciferin-PPXE luminescence; series mostly up to 57.1 µM
Chain of Cytochrome P450 3A4 (Homo sapiens) (P08684 whole entry, looked up): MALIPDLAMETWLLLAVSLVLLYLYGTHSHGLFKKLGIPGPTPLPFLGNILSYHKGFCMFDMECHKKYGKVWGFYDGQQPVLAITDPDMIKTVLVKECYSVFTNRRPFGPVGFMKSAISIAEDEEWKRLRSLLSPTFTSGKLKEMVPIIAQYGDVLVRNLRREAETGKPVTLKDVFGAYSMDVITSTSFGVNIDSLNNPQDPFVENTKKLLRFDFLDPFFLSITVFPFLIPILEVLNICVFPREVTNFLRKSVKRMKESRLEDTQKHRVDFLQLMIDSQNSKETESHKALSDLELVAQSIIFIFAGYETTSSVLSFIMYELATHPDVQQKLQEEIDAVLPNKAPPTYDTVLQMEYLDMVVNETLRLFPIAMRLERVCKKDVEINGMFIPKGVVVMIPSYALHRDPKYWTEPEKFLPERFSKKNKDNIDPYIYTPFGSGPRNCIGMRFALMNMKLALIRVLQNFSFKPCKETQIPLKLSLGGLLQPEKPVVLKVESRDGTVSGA
Procedure, shortened: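 Luminescent readout of luciferin produced by CYP3A4 (20 nM) dealkylation of Luciferin-PPXE, 25 uM (its KM). NADPH-driven reaction ran 60 min at RT after 10 min compound preincubation; data scaled to 57 uM ketoconazole as 100% inhibition.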

[11] = biological target: Cytochrome P450 3A4 (Homo sapiens) (UniProt P08684); test: qHTS Assay for Activators of Cytochrome P450 3A4 (AID 885; active = well fitted curve in the direction sought with a large enough effect; an effect the other way counts as inactive or inconclusive; note: nearly all actives have a fitted effect of over 65% in size); conditions: recombinant CYP3A4, Luciferin-PPXE luminescence, 60 min; series mostly up to 11.4 µM
Procedure, shortened: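 Luminescent readout of luciferin formed from 25 uM Luciferin-PPXE (KM level) by 20 nM CYP3A4 in 200 mM KPO4, with 60 min NADPH-driven reaction at room temperature after 10 min compound exposure. Ketoconazole (57 uM) defined 100% inhibition.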

[12] = biological target: Cytochrome P450 2D6 (Homo sapiens) (UniProt P10635); test: qHTS Assay for Inhibitors and Substrates of Cytochrome P450 2D6 (AID 891; active = well fitted curve in the direction sought with a large enough effect; an effect the other way counts as inactive or inconclusive; note: potency is the fitted concentration of half-maximal effect; nearly all actives have a fitted effect of over 60% in size); conditions: recombinant CYP2D6, luciferin-ME EGE luminescence; series mostly up to 11.4 µM
Chain of Cytochrome P450 2D6 (Homo sapiens) (P10635 whole entry, looked up): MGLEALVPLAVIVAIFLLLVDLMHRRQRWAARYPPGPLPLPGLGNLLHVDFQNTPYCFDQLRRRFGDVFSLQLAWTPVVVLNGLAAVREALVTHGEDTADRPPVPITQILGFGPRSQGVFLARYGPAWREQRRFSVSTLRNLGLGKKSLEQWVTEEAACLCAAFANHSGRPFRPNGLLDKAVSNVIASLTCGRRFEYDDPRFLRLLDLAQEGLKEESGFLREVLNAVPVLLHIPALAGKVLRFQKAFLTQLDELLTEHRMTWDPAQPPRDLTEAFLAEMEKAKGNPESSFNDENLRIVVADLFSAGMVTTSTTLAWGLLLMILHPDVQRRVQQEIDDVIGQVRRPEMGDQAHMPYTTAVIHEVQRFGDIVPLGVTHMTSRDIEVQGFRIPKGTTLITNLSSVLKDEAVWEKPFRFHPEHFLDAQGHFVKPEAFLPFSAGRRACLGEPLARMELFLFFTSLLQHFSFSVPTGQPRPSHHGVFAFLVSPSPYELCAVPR
Procedure, shortened: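 Luminescent read-out of luciferin formed by 5 nM human CYP2D6 demethylating 30 uM Luciferin-ME EGE (Km level) over 60 min at room temperature after NADPH regeneration addition. Data normalized to full inhibition by 1.43 uM quinidine.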

[13] = biological target: Cytochrome P450 2C19 (Homo sapiens) (UniProt P33261); test: qHTS Assay for Inhibitors and Substrates of Cytochrome P450 2C19 (AID 899; active = well fitted curve in the direction sought with a large enough effect; an effect the other way counts as inactive or inconclusive; note: potency is the fitted concentration of half-maximal effect; nearly all actives have a fitted effect of over 60% in size); conditions: recombinant CYP2C19, luciferin-H EGE luminescence; series mostly up to 11.4 µM
Chain of Cytochrome P450 2C19 (Homo sapiens) (P33261 whole entry, looked up): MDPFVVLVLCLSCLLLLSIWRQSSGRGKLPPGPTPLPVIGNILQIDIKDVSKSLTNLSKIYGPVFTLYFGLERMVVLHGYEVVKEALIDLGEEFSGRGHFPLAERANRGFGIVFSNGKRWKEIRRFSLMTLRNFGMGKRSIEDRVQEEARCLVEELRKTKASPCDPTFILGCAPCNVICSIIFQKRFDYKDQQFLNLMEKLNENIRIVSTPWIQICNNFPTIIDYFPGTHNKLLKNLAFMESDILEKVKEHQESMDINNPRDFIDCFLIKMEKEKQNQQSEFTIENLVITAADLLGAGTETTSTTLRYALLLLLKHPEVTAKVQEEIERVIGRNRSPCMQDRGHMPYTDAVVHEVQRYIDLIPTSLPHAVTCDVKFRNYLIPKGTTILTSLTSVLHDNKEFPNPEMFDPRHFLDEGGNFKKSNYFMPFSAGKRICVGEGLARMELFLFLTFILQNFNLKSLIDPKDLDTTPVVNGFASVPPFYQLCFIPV
Procedure, shortened: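 5nM enzyme + 10uM Luciferin-H EGE (=KM), 50mM KPO4; cpd pin-transferred, 10 min 37C; NADPH regen, 60 min 37C; stopped w/ luciferin detection reagent, 20 min; luminescence. Normalized to 57uM ketoconazole (AC100).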

Row | Structure (SMILES) | Potency [1] [µM] | activity change, negative = inhibition [2] [%] | activity change, negative = inhibition [3] [%] | activity, negative = inhibition [4] [%] | Potency [5] [µM] | Potency [6] [µM] | Potency [7] | Potency [8] | Potency [9] | Potency [10] | Potency [11] | Potency [12] | Potency [13]
1 | O=C(O)c1ccc(C(=O)O)c2c(C(=O)O)ccc(C(=O)O)c12 | > 11.4 | -5.07 | 5.59 | -1.89 | > 46 | > 9.22 | inactive | inactive | – | – | – | – | –
2 | CC(C)c1cc(C(F)(F)F)nc(NNc2nc(C(C)C)cc(C(F)(F)F)n2)n1 | > 11.4 | -11.8 | – | – | > 46 | > 9.22 | inactive | inactive | inactive | 3.16 µM (active) | inactive | 0.126 µM (active) | 2.51 µM (active)
3 | O=C(O)Cc1[nH]cnc1C(=O)O | > 11.4 | -11 | 7.88 | -3.92 | > 46 | > 9.22 | – | – | – | – | – | – | –
4 | CCOC(=O)c1c2c(n3ccccc13)C(=O)c1ccccc1C2=O | > 11.4 | 19.9 | – | – | > 46 | – | – | inactive | 0.1 µM (active) | – | inactive | – | –
5 | NC(N)=NC[C@H](N)C(=O)O | > 11.4 | 1.65 | 10.9 | 0.308 | > 46 | > 9.22 | inactive | inactive | – | – | – | – | –
6 | Cc1cc2c(=O)[nH]c(N)nc2nc1C | > 11.4 | 1.82 | 7.25 | 9.62 | > 46 | > 9.22 | inactive | inactive | – | – | – | – | –
7 | O=C(O)C(Cc1ccccc1)Cc1ccccc1 | > 11.4 | 8.41 | 1.48 | -8.39 | > 46 | > 9.22 | inactive | inactive | – | – | – | – | –
8 | O=C(O)[C@H]1O[C@H]1C(=O)O | > 11.4 | 7.85 | -1.75 | 2.71 | > 46 | > 9.22 | inactive | inactive | – | – | – | – | –
